From PubChem BioAssay (NCATS)
Values joined by “and” are separate entries in the source; they are usually repeats but may differ in a detail not shown here. Equal entries are not always repeated. Inconclusive results are not listed. Active and inactive are the calls of the source. Calls come from the whole dose curve; as a rule, active = well fitted curve in the direction sought with a large enough effect; inconclusive = small, poorly fitted or top-dose-only effect, or another doubt; inactive = no such curve, though single readings can be large; an effect the other way counts as inactive or inconclusive.

Tests used:
[1] = target: Cytochrome P450 3A7 (Homo sapiens) (UniProt P24462); assay: Cytochrome P450 family 3 subfamily A member 7 (CYP3A7) small molecule antagonists: luciferase biochemical qHTS assay (AID 1963596); note: % is set by controls: 0 for no effect and ±100 for the full control effect; nearly all actives have a fitted effect of over 40% in size
Chain of Cytochrome P450 3A7 (Homo sapiens) (P24462 whole entry, looked up): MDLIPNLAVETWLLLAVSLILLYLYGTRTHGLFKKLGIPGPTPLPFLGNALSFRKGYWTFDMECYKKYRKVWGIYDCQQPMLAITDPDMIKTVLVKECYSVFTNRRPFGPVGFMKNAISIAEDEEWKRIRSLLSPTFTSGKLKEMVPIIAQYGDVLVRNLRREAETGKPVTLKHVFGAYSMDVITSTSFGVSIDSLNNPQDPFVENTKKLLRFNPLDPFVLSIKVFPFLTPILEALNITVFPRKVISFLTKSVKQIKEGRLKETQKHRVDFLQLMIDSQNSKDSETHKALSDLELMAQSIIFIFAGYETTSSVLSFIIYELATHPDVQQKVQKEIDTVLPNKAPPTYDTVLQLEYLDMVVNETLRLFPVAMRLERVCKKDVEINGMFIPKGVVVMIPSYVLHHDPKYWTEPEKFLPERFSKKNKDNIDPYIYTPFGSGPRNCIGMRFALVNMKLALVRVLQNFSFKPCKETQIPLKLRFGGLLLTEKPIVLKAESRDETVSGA
Outline: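 Enzyme-substrate mix + cpd (DMSO), 10 min RT; + NADPH regen system, 1 h RT; + luciferin detection reagent, 20 min RT; luminescence read. Proluciferin substrate, P450-Glo format, 1536-well qHTS.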

[2] = Viability qHTS for spleen associated tyrosine kinase inhibitor (SYKi) naive MV4-11 cells (AID 1963823); note: nearly all actives have a fitted effect of over 40% in size; note: potency is the fitted concentration of half-maximal effect
Outline: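 SYKi-naive MV4-11 AML cells, 500 per well, were exposed to library compounds for 72 hr at 37 C, 5% CO2. Viability was then read by CellTiter-Glo luminescence after 10 min at room temperature.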

[3] = Cellular viability qHTS for adrenocortical cancer (ACC) cell line SW-13 (AID 1963989); conditions: SW-13 ACC cells viability, CellTiter-Glo, 48 h; activity (max response): hits give low values; note: nearly all actives have a fitted effect of over 65% in size; note: potency is the fitted concentration of half-maximal effect;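 for activity (max response): cells grown in serum-free medium with ITS supplement; % is set by controls: 0 for no effect and ±100 for the full control effect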
Outline: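 IC50 and maximal-response values come from four-parameter logistic fits of titration data. SW-13 cells in serum-free medium received compounds (up to 46 uM final) for 48 h before CellTiter-Glo luminescence.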

[4] = Viability qHTS for spleen associated tyrosine kinase inhibitor (SYKi) drug resistant MV4-11 cells (AID 1963824); note: nearly all actives have a fitted effect of over 35% in size
Outline: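 SYK inhibitor-resistant MV4-11 AML cells, 500 per well, added to predispensed compounds and incubated 72 hr at 37 C, 5% CO2. Viability measured by CellTiter-Glo luminescence after 10 min at room temperature.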

[5] = Cellular viability qHTS for adrenocortical cancer (ACC) cell line NCI-H295R (AID 1963990); note: nearly all actives have a fitted effect of over 60% in size; note: potency is the fitted concentration of half-maximal effect
Outline: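 Adrenocortical carcinoma cells, suspended at 300 000 cells/mL in serum-free DMEM plus ITS, rested overnight before pin transfer of compound. After two days' incubation, ATP-dependent luminescence was recorded and curve-fitted.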

[6] = Quantitative highthroughput screen to assess conditional lethalithy of NOMO1 cells grown in RPMI1640 with untreated serum (RPMI+s) (AID 1963876); note: nearly all actives have a fitted effect of over 35% in size; note: potency is the fitted concentration of half-maximal effect;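 for Viability: 100% = DMSO wells and 0% = empty wells without cells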
Outline: (§1)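 Each medium arm—HPLM with 10% dialyzed FBS, or RPMI1640 with 5 mM glucose and 10% untreated or dialyzed FBS—was screened against an 11-point, 3-fold compound titration for 48 h at 37 °C, with CellTiter-Glo luminescence as endpoint.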

[7] = Quantitative highthroughput screen to assess conditional lethalithy of NOMO1 cells grown in RPMI1640 with dialyzed fetal bovine serum (RPMI+ds) (AID 1963877); note: nearly all actives have a fitted effect of over 30% in size; note: potency is the fitted concentration of half-maximal effect;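 for Viability: series mostly up to about 46 µM; 100% = DMSO control wells and 0% = empty wells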
Outline: as §1

[8] = Quantitative highthroughput screen to assess conditional lethalithy of NOMO1 cells grown in Human Plasma-Like Medium with dialyzed fetal bovine serum (HPLM+ds) (AID 1963878); note: nearly all actives have a fitted effect of over 35% in size; note: potency is the fitted concentration of half-maximal effect;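 for Viability: 100% = DMSO wells and 0% = empty wells on each plate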
Outline: as §1

[9] = Quantitative highthroughput screen to assess conditional lethalithy of P12 Ichikawa cells grown in Human Plasma-Like Medium with dialyzed fetal bovine serum (HPLM+ds) (AID 1963879); conditions: Potency: viability; note: nearly all actives have a fitted effect of over 35% in size; note: potency is the fitted concentration of half-maximal effect; for Viability: series mostly up to about 46 µM
Outline: as §1

[10] = Quantitative highthroughput screen to assess conditional lethalithy of P12 Ichikawa cells grown in RPMI1640 with dialyzed fetal bovine serum (RPMI+ds) (AID 1963880); conditions: Potency: P12-Ichikawa viability; note: nearly all actives have a fitted effect of over 35% in size; note: potency is the fitted concentration of half-maximal effect;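 for Viability: 100% = DMSO wells and 0% = empty wells on each plate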
Outline: as §1

[11] = Quantitative highthroughput screen to assess conditional lethalithy of P12 Ichikawa cells grown in RPMI1640 with untreated serum (RPMI+s) (AID 1963881); conditions: Potency: viability; note: nearly all actives have a fitted effect of over 35% in size; note: potency is the fitted concentration of half-maximal effect;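 for Viability: series mostly up to about 46 µM; 100% = DMSO wells and 0% = empty wells without cells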
Outline: as §1

[12] = Quantitative highthroughput screen to assess conditional lethalithy of SEM cells grown in RPMI1640 with unreated serum (RPMI+s) (AID 1963883); note: nearly all actives have a fitted effect of over 35% in size; note: potency is the fitted concentration of half-maximal effect;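 for Viability: 100% = DMSO wells and 0% = empty wells without cells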
Outline: as §1

[13] = Quantitative highthroughput screen to assess conditional lethalithy of SEM cells grown in Human Plasma-Like Medium with dialyzed fetal bovine serum (HPLM+ds) (AID 1963882)
Outline: as §1

[14] = Quantitative highthroughput screen to assess conditional lethalithy of SEM cells grown in RPMI1640 with dialyzed fetal bovine serum (RPMI+ds) (AID 1963884); note: nearly all actives have a fitted effect of over 35% in size; note: potency is the fitted concentration of half-maximal effect;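 for Viability: series mostly up to about 46 µM; 100% = DMSO control wells and 0% = empty wells without cells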
Outline: as §1

CN(C)CCOC(=O)C(c1ccccc1)C1(O)CCCC1 (stereo unspecified)
inactive: Potency [1] | Potency [2] | activity (max response) [3] 6.08%

Cc1c(Nc2ncccc2C(=O)O)cccc1C(F)(F)F
inactive: Potency [1] | Potency [2] | activity (max response) [3] -9.06%

[O-][n+]1cccc(CO)c1
inactive: Potency [1] | Potency [2] | Potency [4] | Potency [5]

CC1=NS(=O)(=O)c2cc(Cl)ccc2N1
inactive: Potency [1] | Potency [2] | Potency [4] | Potency [5]

Cc1c[nH]c2ccccc12
inactive: Potency [1] | Potency [2] | activity (max response) [3] 13.2%

CCN(C)C(=O)Oc1cccc([C@H](C)N(C)C)c1
inactive: Potency [1] | Potency [2] | Potency [6] | Potency [7] | Potency [8] | Potency [9] | Potency [10] | Potency [11] | Potency [12] | activity (max response) [3] 11.5% | Potency [5]

CCCC(CCC)C(=O)O
inactive: Potency [1] | Potency [2] | Potency [6] | Potency [9] | Potency [10] | Potency [11] | Potency [13] | Potency [12] | Potency [14] | activity (max response) [3] 6.17% and -13.6% | Potency [5]

CNCCC(Oc1ccccc1OC)c1ccccc1 (stereo unspecified)
inactive: Potency [1] | Potency [2] | Potency [4] | Potency [5]

Cc1sccc1Br
inactive: Potency [1] | Potency [2] | Potency [4] | Potency [5]

O=C(O)CN(CCN(CC(=O)O)CC(=O)O)CCN(CC(=O)O)CC(=O)O
inactive: Potency [1] | Potency [2] | activity (max response) [3] 9.05%

CNNCc1ccc(C(=O)NC(C)C)cc1
inactive: Potency [1] | Potency [2] | Potency [6] | Potency [7] | Potency [9] | activity (max response) [3] 0.571% and -4.58% | Potency [5]

CCCCOc1ccc(C(=O)Nc2ccc(F)cc2F)cc1
inactive: Potency [1] | Potency [2] | Potency [6] | Potency [7] | Potency [10] | Potency [11] | Potency [13] | Potency [14]

COC(=O)Nc1nc2ccc(C(=O)c3cccs3)cc2[nH]1
inactive: Potency [1]
active: Potency [2] 106 nM | Potency [9] 18.7 nM | Potency [11] 29.6 nM | Potency [3] 8.2 nM and 126 nM | Potency [5] 9.2 nM and 158 nM

CN(c1nccc(=O)[nH]1)C1CCN(c2nc3ccccc3n2Cc2ccc(F)cc2)CC1
inactive: Potency [1] | Potency [2] | Potency [7] | Potency [8] | Potency [9] | Potency [10] | Potency [11] | Potency [12] | activity (max response) [3] 5.56% | Potency [5]

C[C@@H](CN1CC(=O)NC(=O)C1)N1CC(=O)NC(=O)C1
active: Potency [6] 469 nM | Potency [7] 332 nM | Potency [8] 148 nM | Potency [9] 372 nM | Potency [10] 590 nM | Potency [11] 833 nM | Potency [12] 66.2 nM | Potency [14] 74.3 nM
inactive: Potency [1] | Potency [2] | activity (max response) [3] 3.22% and 6.64% | Potency [5]

Nc1nc2c(ncn2CCC(CO)CO)c(=O)[nH]1
inactive: Potency [1] | Potency [2] | activity (max response) [3] -4.77%

Clc1cccc(Cl)c1NC1=NCCN1
inactive: Potency [1] | Potency [2] | Potency [6] | Potency [7] | Potency [8] | Potency [9] | Potency [10] | Potency [11] | Potency [13] | Potency [12] | Potency [14] | activity (max response) [3] 13.1% | Potency [5]

CC[C@H](C)C(=O)O[C@H]1C[C@H](O)C=C2C=C[C@H](C)[C@H](CC[C@@H](O)C[C@@H](O)CC(=O)O)[C@H]21
inactive: Potency [1] | Potency [2] | Potency [6] | Potency [8] | Potency [9] | Potency [10] | Potency [11] | Potency [13] | Potency [12] | Potency [14] | activity (max response) [3] -19.4%

COc1cc(NS(=O)(=O)c2ccc(N)cc2)ncn1
inactive: Potency [1] | Potency [2] | Potency [4] | Potency [5]

CCc1cc(Cl)c(OC)c(C(=O)NC[C@@H]2CCCN2CC)c1O
inactive: Potency [1] | Potency [2] | activity (max response) [3] -13.7%

CC(=O)OCC(=O)NCCCOc1cccc(CN2CCCCC2)c1
inactive: Potency [1] | Potency [2] | activity (max response) [3] 3.89%

C/C=C/C(=O)N(CC)c1ccccc1C
inactive: Potency [1] | Potency [2] | Potency [4] | Potency [5]

COC(=O)Nc1nc2ccc(C(=O)c3ccccc3)cc2[nH]1
active: Potency [2] 332 nM | Potency [10] 1870 nM | Potency [11] 332 nM | Potency [3] 130 nM and 316 nM
inactive: Potency [1]

O=NN(CCCl)C(=O)NC1CCCCC1
inactive: Potency [1] | Potency [2] | Potency [6] | Potency [7] | Potency [8] | Potency [9] | Potency [10] | Potency [11] | Potency [13] | Potency [12] | activity (max response) [3] 15.5% and -13.1%

CCCCC(CC)COC(=O)c1ccccc1O (stereo unspecified)
inactive: Potency [1] | activity (max response) [3] 7.38%
active: Potency [2] 596 nM

CC(N)C12CC3CC(CC(C3)C1)C2 (stereo unspecified)
inactive: Potency [1] | Potency [2] | Potency [13] | Potency [12] | Potency [14] | activity (max response) [3] -5.6% and -7.27% | Potency [5]
active: Potency [9] 26400 nM
